Results reported in the supplement of paper PMC8728848.
About 410 targets per protein were measured; listed, in parts, are those with the strongest signals and a random draw of the rest.

What was measured:
Experiment in all cases: glycan array binding signal (z-score within array); higher = stronger binding
Conditions in all cases: glycan notation: IUPAC condensed, linker removed
[1] = biological target: Fuc(a1-2)Gal(b1-3)GlcNAc6S
Summary of the method: (§1)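 Arrays were curated from the Consortium for Functional Glycomics database, 3228 in total, and kept only where the protein sequence was available. Binding is expressed as a within-array Z-score. This score was averaged across arrays of the same protein sequence at different concentrations or buffers and across linkers, and negative values can be read as non-binding.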

[2] = biological target: Fuc(a1-2)Gal(b1-3)[Fuc(a1-4)]GlcNAc(b1-2)Man(a1-3)[Fuc(a1-2)Gal(b1-3)[Fuc(a1-4)]GlcNAc(b1-2)Man(a1-6)]Man(b1-4)GlcNAc(b1-4)GlcNAc
Summary of the method: as §1

[3] = biological target: Fuc(a1-2)Gal(b1-3)[Fuc(a1-4)]GlcNAc(b1-2)Man(a1-6)[Fuc(a1-2)Gal(b1-3)[Fuc(a1-4)]GlcNAc(b1-2)Man(a1-3)]Man(b1-4)GlcNAc(b1-4)[Fuc(a1-6)]GlcNAc
Summary of the method: as §1

[4] = biological target: Fuc(a1-2)Gal(b1-3)[Fuc(a1-4)]GlcNAc(b1-3)[Gal(b1-4)GlcNAc(b1-6)]Gal(b1-4)Glc
Summary of the method: as §1

Fuc(a1-2)Gal(b1-4)Glc = biological target: Fuc(a1-2)Gal(b1-4)Glc
Summary of the method: as §1

[5] = biological target: Fuc(a1-2)Gal(b1-4)GlcNAc(b1-3)[Fuc(a1-2)Gal(b1-4)GlcNAc(b1-6)]GalNAc
Summary of the method: as §1

[6] = biological target: Fuc(a1-2)Gal(b1-4)[Fuc(a1-3)]GlcNAc(b1-3)[Neu5Ac(a2-6)Gal(b1-4)GlcNAc(b1-6)]Gal(b1-4)Glc
Summary of the method: as §1

[7] = biological target: Fuc(a1-2)Gal6S(b1-4)Glc6S
Summary of the method: as §1

[8] = biological target: Fuc(a1-2)[Gal(a1-3)]Gal(b1-3)GlcNAc(b1-2)Man(a1-3)[Fuc(a1-2)[Gal(a1-3)]Gal(b1-3)GlcNAc(b1-2)Man(a1-6)]Man(b1-4)GlcNAc(b1-4)GlcNAc
Summary of the method: as §1

[9] = biological target: Fuc(a1-2)[Gal(a1-3)]Gal(b1-4)[Fuc(a1-3)]GlcNAc
Summary of the method: as §1

[10] = biological target: Fuc(a1-2)[GalNAc(a1-3)]Gal(b1-4)GlcNAc(b1-3)Gal(b1-4)GlcNAc
Summary of the method: as §1

[11] = biological target: Fuc(a1-3)[Gal(b1-4)]GlcNAc(b1-2)Man(a1-3)[Fuc(a1-3)[Gal(b1-4)]GlcNAc(b1-2)Man(a1-6)]Man(b1-4)GlcNAc(b1-4)GlcNAc
Summary of the method: as §1

[12] = biological target: Fuc(a1-3)[Gal(b1-4)]GlcNAc(b1-3)Gal(b1-3)[Fuc(a1-4)]GlcNAc
Summary of the method: as §1

[13] = biological target: Fuc(a1-3)[Gal(b1-4)]GlcNAc(b1-4)Gal(b1-4)[Fuc(a1-3)]GlcNAc(b1-4)Gal(b1-4)[Fuc(a1-3)]GlcNAc
Summary of the method: as §1

[14] = biological target: Fuc(a1-3)[GalNAc(b1-4)]GlcNAc
Summary of the method: as §1

[15] = biological target: Fuc(a1-3)[GalNAc(b1-4)]GlcNAc6S
Summary of the method: as §1

[16] = biological target: Fuc(a1-3)[GalNAc3S(b1-4)]GlcNAc
Summary of the method: as §1

[17] = biological target: Gal(a1-3)Gal(b1-3)[Fuc(a1-4)]GlcNAc(b1-2)Man(a1-3)[Gal(a1-3)Gal(b1-3)[Fuc(a1-4)]GlcNAc(b1-2)Man(a1-6)]Man(b1-4)GlcNAc(b1-4)GlcNAc
Summary of the method: as §1

Gal(a1-4)GlcNAc = biological target: Gal(a1-4)GlcNAc
Summary of the method: as §1

Gal(b1-3)Gal = biological target: Gal(b1-3)Gal
Summary of the method: as §1

Gal(b1-3)Gal(b1-4)GlcNAc = biological target: Gal(b1-3)Gal(b1-4)GlcNAc
Summary of the method: as §1

Gal(b1-3)GalNAc = biological target: Gal(b1-3)GalNAc
Summary of the method: as §1

[18] = biological target: Gal(b1-3)GlcNAc(b1-2)Man(a1-3)[Gal(b1-3)GlcNAc(b1-2)Man(a1-6)]Man(b1-4)GlcNAc(b1-4)GlcNAc
Summary of the method: as §1

[19] = biological target: Gal(b1-3)GlcNAc(b1-3)Gal(b1-4)[Fuc(a1-3)]GlcNAc(b1-6)[Gal(b1-3)GlcNAc(b1-3)]Gal(b1-4)Glc
Summary of the method: as §1

[20] = biological target: Gal(b1-4)GlcNAc(b1-2)Man(a1-3)[GlcNAc(b1-2)Man(a1-6)]Man(b1-4)GlcNAc(b1-4)GlcNAc
Summary of the method: as §1

[21] = biological target: Gal(b1-4)GlcNAc(b1-2)Man(a1-6)Man(b1-4)GlcNAc(b1-4)GlcNAc
Summary of the method: as §1

[22] = biological target: Gal(b1-4)GlcNAc(b1-2)[Gal(b1-4)GlcNAc(b1-6)]Man(a1-6)[Gal(b1-4)GlcNAc(b1-2)Man(a1-3)]Man(b1-4)GlcNAc(b1-4)GlcNAc
Summary of the method: as §1

[23] = biological target: Gal(b1-4)GlcNAc(b1-6)GalNAc
Summary of the method: as §1

[24] = biological target: Gal3S(b1-3)[Fuc(a1-4)]GlcNAc
Summary of the method: as §1

Gal3S(b1-4)GlcNAc = biological target: Gal3S(b1-4)GlcNAc
Summary of the method: as §1

B1: CCL1 (Coprinopsis cinerea) (protein)
chain: MDTQAKPPAGRYVIYNRVLSPNGEKLALTYPGYQREALTLTPLHHSANQIWILNNWDATTSSLTPETARNTQVGWGSGNVPIVLPPGNYVWTLASSAGGYIIQDGGKTVYWNAGEAVANTKVSIGGDNGLQARWIFERV
- glycan array binding signal (z-score) [1]: -0.097
- glycan array binding signal (z-score) [2]: -0.006
- glycan array binding signal (z-score) [3]: -0.148
- glycan array binding signal (z-score) [4]: -0.144
- glycan array binding signal (z-score) (Fuc(a1-2)Gal(b1-4)Glc): -0.127
- glycan array binding signal (z-score) [5]: -0.025
- glycan array binding signal (z-score) [6]: -0.142
- glycan array binding signal (z-score) [7]: -0.033
- glycan array binding signal (z-score) [8]: -0.131
- glycan array binding signal (z-score) [9]: -0.138
- glycan array binding signal (z-score) [10]: -0.161
- glycan array binding signal (z-score) [11]: 0.237
- glycan array binding signal (z-score) [12]: 1.7
- glycan array binding signal (z-score) [13]: 1.68
- glycan array binding signal (z-score) [14]: 8.48
- glycan array binding signal (z-score) [15]: 13.6
- glycan array binding signal (z-score) [16]: 7.46
- glycan array binding signal (z-score) [17]: -0.081
- glycan array binding signal (z-score) (Gal(a1-4)GlcNAc): -0.164
- glycan array binding signal (z-score) (Gal(b1-3)Gal): -0.15
- glycan array binding signal (z-score) (Gal(b1-3)Gal(b1-4)GlcNAc): -0.151
- glycan array binding signal (z-score) (Gal(b1-3)GalNAc): -0.163
- glycan array binding signal (z-score) [18]: -0.119
- glycan array binding signal (z-score) [19]: 0.276
- glycan array binding signal (z-score) [20]: -0.106
- glycan array binding signal (z-score) [21]: -0.133
- glycan array binding signal (z-score) [22]: -0.131
- glycan array binding signal (z-score) [23]: -0.142
- glycan array binding signal (z-score) [24]: -0.116
- glycan array binding signal (z-score) (Gal3S(b1-4)GlcNAc): -0.123
